Test results published in publication PMC4336329 (PLoS ONE, 2015).
About 14,000 (4.5%) of roughly 310,000 compounds showed an effect of 50% or more. Effects have a minus sign here. The full list was thinned out, with strong results kept by preference.

What follows are molecules tested against human ether-à-go-go-related gene (hERG) potassium channel (human, UniProt Q12809) (assay: primary screen, population patch clamp on CHO cells stably expressing hERG; higher = less effect of the substance).
Sequence of human ether-à-go-go-related gene (hERG) potassium channel (Q12809 whole entry, looked up): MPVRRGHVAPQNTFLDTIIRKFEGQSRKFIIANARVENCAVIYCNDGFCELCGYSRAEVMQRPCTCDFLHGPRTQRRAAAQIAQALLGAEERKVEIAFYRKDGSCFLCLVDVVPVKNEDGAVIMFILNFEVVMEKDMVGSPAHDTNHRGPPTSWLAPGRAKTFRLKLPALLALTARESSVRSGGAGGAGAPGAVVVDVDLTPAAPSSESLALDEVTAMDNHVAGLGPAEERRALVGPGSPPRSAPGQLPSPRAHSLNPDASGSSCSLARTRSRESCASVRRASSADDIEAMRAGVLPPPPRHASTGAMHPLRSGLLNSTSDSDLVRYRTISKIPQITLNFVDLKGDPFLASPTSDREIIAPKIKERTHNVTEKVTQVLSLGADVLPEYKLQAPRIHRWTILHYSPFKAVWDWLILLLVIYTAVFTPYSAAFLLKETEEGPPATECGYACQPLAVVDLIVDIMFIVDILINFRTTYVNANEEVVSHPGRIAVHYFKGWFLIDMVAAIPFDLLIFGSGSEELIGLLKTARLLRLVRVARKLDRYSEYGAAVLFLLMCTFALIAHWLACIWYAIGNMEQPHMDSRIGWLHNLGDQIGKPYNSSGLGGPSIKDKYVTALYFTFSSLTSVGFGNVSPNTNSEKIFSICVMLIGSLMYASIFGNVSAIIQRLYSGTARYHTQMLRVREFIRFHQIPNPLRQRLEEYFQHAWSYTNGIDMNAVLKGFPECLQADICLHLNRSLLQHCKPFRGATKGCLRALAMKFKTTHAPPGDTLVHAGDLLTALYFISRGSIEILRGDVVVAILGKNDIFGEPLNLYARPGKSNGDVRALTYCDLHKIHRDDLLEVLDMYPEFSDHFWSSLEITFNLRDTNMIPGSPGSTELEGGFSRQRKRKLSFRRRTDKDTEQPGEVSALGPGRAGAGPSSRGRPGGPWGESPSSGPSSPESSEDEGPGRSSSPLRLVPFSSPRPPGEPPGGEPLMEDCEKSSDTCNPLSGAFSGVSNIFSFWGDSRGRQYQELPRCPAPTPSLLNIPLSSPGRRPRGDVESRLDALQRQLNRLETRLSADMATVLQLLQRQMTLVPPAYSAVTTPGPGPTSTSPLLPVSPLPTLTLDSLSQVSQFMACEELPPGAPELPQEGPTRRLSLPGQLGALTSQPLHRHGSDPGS
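Also: peak tail current of the secondary pulse compared with the same well before compound.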

Row | SMILES | hERG current change (%, negative = inhibition) at 10uM [%]
1 | Cc1cc(C)cc(NC(=O)N2CCC(NC(=O)c3ccc(F)cc3)CC2)c1 | -35.5
2 | CC1CCc2c(sc3ncnc(NCCN4CCOCC4)c23)C1 (centres unmarked) | -54.6
3 | CCc1ccc(S(=O)(=O)NC2CC(C)(C)NC(C)(C)C2)cc1 | 5.09
4 | COc1ccc(OCCOC(=O)c2nc3nccc(C)n3n2)cc1 | -3.15
5 | O=[N+]([O-])c1ccc(N2CCN(C(=S)Nc3ccc(F)cc3F)CC2)cc1 | -18.5
6 | O=[N+]([O-])c1ccc(N2CCN(CC3CCCCC3)CC2)cc1 | -63
7 | COc1ccc(CNCCCO)cc1OC | 4.57
8 | CCN1CCCC1Cn1cnc2c([nH]c3cc(OC)ccc32)c1=O (centres unmarked) | -63.8
9 | CC(C)[C@H](NC(=O)C1CCN(S(=O)(=O)c2ccc(F)cc2)CC1)C(=O)N1CCCCCC1 | 5.18
10 | O=C(CSc1cn(CCNC(=O)c2ccccc2)c2ccccc12)NCC1CCCO1 (centres unmarked) | -10.9
11 | c1ccc(N2CCN(Cc3ccnc4ccccc34)CC2)cc1 | -0.764
12 | O=C(NCc1nc2ccccc2[nH]1)C1=C[C@@H](c2ccccc2)C[C@@H](OCc2ccc(CO)cc2)O1 | -64.9
13 | CCC1(C)Cc2c(sc3nc(NN)n(C)c(=O)c23)CO1 (centres unmarked) | 13.4
14 | Cc1nc(N2CCN(S(=O)(=O)c3ccc(F)cc3)CC2)c2c(-c3cccs3)csc2n1 | 11.6
15 | CCOC(=O)c1c(S(=O)(=O)NCCc2ccc(OC)c(OC)c2)c(C)n(C)c1C | 4.97
16 | CCc1nnc(NC(=O)c2cc(C)oc2C)s1 | -10
17 | CC1Cc2nc(SCC(=O)N3CCN(c4ccccc4)CC3)n(CCc3ccccc3)c(=O)c2S1 (centres unmarked) | -47.1
18 | COc1ccc(N2CCN(CCCNC(=O)C3(S(=O)(=O)c4ccc(Cl)cc4)CC3)CC2)cc1 | -61.5
19 | Cl.OCCNc1nc(N2CCN(Cc3ccccc3)CC2)nc2ccccc12 | -68.3
20 | N/C(Cc1ccc([N+](=O)[O-])cc1)=N\OC(=O)C(c1ccccc1)c1ccccc1 | -66.9
21 | COc1ccc(NC(=O)CNS(=O)(=O)c2ccc(Cl)cc2)cc1 | 3.79
22 | Cc1ccc2nc(SCC(=O)N3CCCC3)nc(=O)n2c1 | -0.651

Row | SMILES | hERG current change (%, negative = inhibition) at 10uM [%]
23 | Nc1ccc(-c2cnc[nH]2)cc1[N+](=O)[O-] | -0.302
24 | Oc1c(Cl)cc(Cl)cc1C=Nc1ccc2c(c1)OCCO2 | 21.2
25 | O=C(NCc1ccccc1Cl)C1CCN(c2cnccn2)CC1 | -4.12
26 | Cc1ccccc1N1CCN(C2CCCN(C(=O)c3cc[n+]([O-])cc3)C2)CC1 (centres unmarked) | 9.87
27 | Cc1cccn2c(=O)c(C=O)c(N3CCN(C)CC3)nc12 | -0.442
28 | COc1cccc(N2C(=O)/C(=C/c3ccc(C)o3)C(=O)NC2=S)c1 | 15
29 | CN(CC(N)=O)S(=O)(=O)c1ccc(F)cc1 | -15.7
30 | COc1cccc(NC(=O)CN2CCCCCC2)c1.Cl | 11.6
31 | Br.COC(=O)COc1ccc(C(=O)Cn2c(NCCCO)nc3ccccc32)cc1 | -2.45
32 | CC(C)(C)C(=O)Nc1ccc2c(c1)OCCOCCOc1cc(NC(=O)C(C)(C)C)ccc1OCCOCCO2 | -65.5
33 | CC1CCN(c2cc(N3CCC(C)CC3)c([N+](=O)[O-])cc2/C=C(\C#N)c2nn(-c3ccccc3)c(N)c2C#N)CC1 | -10.2
34 | COc1ccc(Br)cc1/C=N/NC(=O)C(c1ccncc1)N1CCOCC1 (centres unmarked) | 7.87
35 | N/C(=N\OC(=O)/C=C/c1ccc(Br)cc1)c1ccccn1 | -6.37
36 | COc1cc(C(=O)OCC(=O)c2c[nH]c3ccccc23)ccc1OCC(=O)N1CCOCC1 | 5.92
37 | CS(=O)(=O)c1cccc(C(=O)NCc2ccccc2)c1 | -0.394
38 | Cc1ccc(OCC(=O)NNC(=O)CCc2ccccc2)c(Br)c1 | 10
39 | Oc1ccccc1/C=N/Nc1nccnc1Cl | -0.0796
40 | COc1ccc(CNCc2ccc(C(F)(F)F)cc2)cc1OC.O=C(O)C(=O)O | 6.54
41 | COc1ccccc1NC(=S)N1CCN(Cc2ccc3c(c2)OCO3)CC1 | -1.31
42 | CC1CC(C)CN(CCCOc2ccccc2[N+](=O)[O-])C1.O=C(O)C(=O)O (centres unmarked) | -35.5
43 | COc1cc(CCC(C)NCc2ccccc2)ccc1O (centres unmarked) | -3.87
44 | O=C(C1CC1)N1c2ccccc2Sc2ccccc21 | 7.2
